Most compounds without a hit are left out; they make up all but 2.7% or so of the library.
aDG glyco act = increases alpha dystroglycan glycosylation. Pro5-aDG cells, alpha-DG glycosylation AlphaScreen (IIH6); 0% Pro5, 100% B10-LARGE cell signal. activation, % at 10 µM. 360,000 compounds, 0.22% hits;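 active = activation of at least 8% versus controls, or a plate z-score of at least 8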;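 note: Pro5 are CHO cells carrying HIG-tagged alpha-DG that lacks glycosylation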
MPTP block = blocks calcium-induced mitochondrial swelling | isolated mouse mitochondria, Ca2+ swelling absorbance, 30 min | inhibition, % at 10 µM | 360,000 compounds, 1.4% hits;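 active = inhibition of 50% or more, scaled per plate between neutral and stimulator controls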;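 note: 0% = DMSO wells given calcium and 100% = 1 mM EGTA wells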
NadD block = NadD (S. aureus) enzyme inhibition; purified NadD enzyme, colorimetric absorbance read-out; inhibition, % at 20 µM; 360,000 compounds, 0.78% hits; in the data active = inhibition above about 26%
TAG inh = triacylglycerol accumulation inhibition | H9c2 cells, Nile Red lipid (TAG) fluorescence; cells loaded with 200 µM oleic acid | inhibition, % at 12.5 µM | 230,000 compounds, 0.66% hits | AID 651582;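 active = pattern-corrected inhibition of lipid staining of at least 50% with the nuclear-stain viability signal not falling by more than 50%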;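 note: 0% = DMSO wells and 100% = triacsin C control wells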
MPTP counter = membrane potential counter-screen of mitochondrial pore inhibitors; shares compounds with MPTP block; isolated mitochondria, Rhodamine 123 fluorescence; inhibition, % at 10 µM; 5,000 compounds, 78% hits; in the data active = inhibition above about 22%;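 note: 0% = DMSO vehicle and 100% = positive control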
MPTP swell DR = dose response confirmation of mitochondrial permeability transition pore inhibitors; shares compounds with MPTP block; isolated mitochondria swelling, absorbance; IC50, µM; 780 compounds, 58% hits; AID 651561; in the data active = IC50 below about 20 µM
MPTP cs DR = counter-screen for mitochondrial permeability transition pore inhibitors, dose response. shares compounds with MPTP block. isolated mitochondria counterscreen, fluorescence read-out. IC50, µM. 780 compounds, 49% hits. AID 651564; in the data active = IC50 below about 80 µM
Starred values were filed as active, the others as inactive; i = inactive; · = no result shown.

SMILES	aDG glyco act	MPTP block	NadD block	TAG inh	MPTP counter	others
CC(C)(C)NC(=S)Nc1cccc(C(F)(F)F)c1	0.3	65.2*	-2.2	-11.5	84.2*
O=C(NC(=S)Nc1cccc(C(F)(F)F)c1)c1ccc2nonc2c1	0.0	72.9*	-3.5	-10.8	80.5*
CN1CCN(c2ccc(-c3ccnn3C(=O)Nc3cccc(C(F)(F)F)c3)cc2)CC1	-0.1	86.7*	-0.2	·	100.2*
CCN1C(Nc2ccccc2)=NC[C@@H]1Cc1ccccc1	-0.3	-0.4	1.1	-24.9	·
COc1ccc(C(CNC(=O)c2oc3cc(C)c(Cl)cc3c2C)N2CCCCC2)cc1 (configuration not stated)	-0.2	71.3*	-1.8	·	-8.1	MPTP swell DR=i;MPTP cs DR=>80
COc1ccccc1C(=O)Nc1cc(Cl)ccc1O	0.0	66.9*	-4.3	3.3	36.1*
C=CCn1c(SCC(=O)c2cccs2)nc2sc(CC)cc2c1=O	5.0	91.2*	-3.2	·	76.9*
NS(=O)(=O)c1cccc(NC(=O)COC(=O)CNC(=O)c2ccc(-c3ccccc3)cc2)c1	0.3	-0.1	-1.5	-5.9	·
O=C(NCc1ccc(Cl)cc1Cl)Nc1ccccc1	-0.1	79.9*	-10.1	-23.3	94.5*
Cc1sc2ncnc(NC3CCN(Cc4ccccc4)CC3)c2c1C	5.1	90.8*	-5.5	-45.8	71.4*
O=C(CCc1ccccc1)NCCc1ccc(F)cc1	-0.2	-1.0	3.6	·	·
Cc1ccc(NC(=O)c2ccc(Nc3c([N+](=O)[O-])cc([N+](=O)[O-])cc3[N+](=O)[O-])cc2)cc1	-0.6	96.3*	22.1	·	74.1*
Nc1nc(-c2ccccc2)cs1	-0.2	-0.5	0.1	·	·
NC(N)=NN=C(c1ccc(F)cc1)c1ccc(C(F)(F)F)cc1	-0.4	69.7*	-1.0	48.5	-13.4	MPTP swell DR=4.79*;MPTP cs DR=41*
Fc1ccc(F)c(NC(=S)NCCc2ccccc2)c1	4.2	6.0	-2.8	-8.2	·
Cc1cc(O)c(/C=N/Nc2cccc(Cl)c2)c(=O)o1	-0.1	-3.4	-2.5	1.4	·
O=C(NC(NC(=S)Nc1cc(Cl)ccc1Cl)C(Cl)(Cl)Cl)c1ccco1 (configuration not stated)	0.2	81.9*	5.1	·	72.5*
COC(=O)C1=C(C)N(Cc2ccccc2)C(=NCc2ccccc2)N[C@H]1c1cccc(C(F)(F)F)c1	1.1	1.0	4.2	133.6	·
Cc1ccc(S(=O)(=O)N(C)C[C@@H]2OCc3cnnn3CCCC(=O)N([C@H](C)CO)C[C@H]2C)cc1	0.1	-1.6	1.6	7.9	·
CC(C)(C)NCC(O)COc1ccccc1C1CCCC1 (configuration not stated)	1.0	95.1*	-2.7	30.2	-10.0	MPTP swell DR=6.79*;MPTP cs DR=55.6*
CCCCn1c(N)c(N(CCOC)C(=O)CSCc2cccc(C)c2)c(=O)[nH]c1=O	0.5	0.0	-2.4	11.6	·
N#Cc1cnc2sc3ccccc3n2c1=N	-0.1	71.8*	5.6	·	81.2*
Cc1nn(-c2ccccc2)c(Cl)c1/C=N/O	-0.1	1.0	-1.4	·	·
CC(C)(C)NC(=S)Nc1ccc(Br)cc1	0.3	50.8*	2.4	·	66.1*
O=C(Nc1ncc(Cc2cccc(Cl)c2Cl)s1)c1ccc([N+](=O)[O-])cc1	1.0	25.2	0.4	12.9	·
SMILES	aDG glyco act	MPTP block	NadD block	TAG inh	MPTP counter	others
O=C(NCc1nc(-c2ccc(C(F)(F)F)cc2)no1)Nc1ccc(OC(F)(F)F)cc1	0.2	77.7*	-8.4	-31.1	74.2*
CCc1ccccc1OC[C@@H](O)CN[C@H]1CCCc2ccccc21	1.0	103.7*	-6.1	2.5	8.4	MPTP swell DR=5.45*;MPTP cs DR=14.8*
O=C(N/N=C/c1cn(-c2ccccc2)nc1-c1cccs1)c1ccccc1F	1.0	2.4	5.7	·	·
CCC(C)(C)c1ccc(OCCCC[n+]2cccc(C)c2)c(C(C)(C)CC)c1	0.1	27.8	8.9	71.5	·
Cc1cc(O)c(C(C)C)cc1N=Nc1ccccc1C(=O)O	0.0	76.2*	-3.0	6.9	51.8*
C=CCN(CC=C)C(=O)c1ccc2nc(Cc3ccc(OC)c(OC)c3)oc2c1	0.7	50.5*	-0.8	-15.9	11.1	MPTP swell DR=i;MPTP cs DR=42.7*
O=C(N/N=C/c1ccccc1O)c1ccc2c(c1)OCO2	0.0	-0.3	-5.4	·	·
Cc1nnsc1SCCNC(=O)Nc1ccc(Cl)cc1	1.2	88.1*	-13.2	-20.8	90.2*
CCN(CCO)c1ccc(NC(=S)Nc2cccc(S(=O)(=O)N(C)C)c2)cc1	-0.3	0.0	0.0	4.7	·
C#CCn1c(=NC(=O)c2ccccc2[N+](=O)[O-])sc2cc(S(C)(=O)=O)ccc21	0.3	-0.3	0.9	·	·
COc1ccc(CN2CCNC(=O)C2CC(=O)N(C)C2CCOCC2)cc1OC (configuration not stated)	0.3	-0.3	6.9	0.0	·
O=C(O)CC1CC(O)CCC1=O (configuration not stated)	-0.1	-1.3	-4.3	·	·
CC1(C(=O)NS(=O)(=O)c2ccc(F)cc2F)CCN1C(=O)c1ccc(C2CCCCC2)cc1 (configuration not stated)	-0.1	0.8	-0.5	-12.0	·
CC(C)CC(=O)NC(=S)Nc1ccc(N2CCN(C(=O)c3cccs3)CC2)cc1	0.1	93.2*	-0.2	-45.3	63.7*
COc1ccc(CNC(=O)CCNS(=O)(=O)c2ccc(NC(C)=O)cc2)cc1OC	-0.1	-0.6	1.9	-8.0	·
COc1cc(C)ccc1OCCCOc1ccccc1Cl	0.0	0.7	-1.9	·	·
CCCc1cc(O)c2c(C)cc(=O)oc2c1	-0.2	82.4*	7.8	·	87.5*
COc1cc(C)c(NC(=S)Nc2ccc(C)c(Cl)c2)cc1OC	0.0	60.9*	4.0	·	76.8*
O=C(CCSc1nc2ccccc2s1)N/N=C/c1c(O)ccc2ccccc12	0.5	77.0*	30.3*	·	63.0*
CC(=O)Nc1ccc(S(=O)(=O)N2CCC(c3nc4ccc(C)cc4[nH]3)CC2)cc1	-0.2	-2.6	-6.2	·	·
COc1ccc(NC(=O)Cc2csc(NC(=O)Nc3ccccc3OC)n2)cc1	-0.1	0.8	4.7	-30.5	·
COc1cc(C(=O)N(Cc2ccccc2)c2cccc(C)c2)ccc1OCC(=O)N1CCOCC1	-0.5	0.6	1.2	16.3	·
O=C(NCc1csc2ccc(Cl)cc12)Nc1ccccc1	0.2	84.7*	-4.4	-5.1	74.8*
Cc1ccc(S(=O)(=O)NC(=O)C2(C)CCN2C(=O)CC2CCCC2)nc1 (configuration not stated)	-0.3	-0.7	-4.6	-5.5	·
COc1cc(OC)c(OC)cc1CNC(=O)c1cccc(S(=O)(=O)N2CCc3ccccc3C2)c1	3.2	98.4*	-3.8	-15.2	103.8*
O=C(Nc1cccc(C(F)(F)F)c1)n1cc(-c2ccccn2)c(N2CCOCC2)n1	0.6	86.5*	-7.7	-11.0	96.0*
COc1ccc(N=Cc2cc(Cc3ccccc3Cl)cc([N+](=O)[O-])c2O)cc1OC	0.0	62.3*	15.6	·	-4.7
O=S(=O)(NCc1ccncc1)c1ccc(Br)s1	8.9*	62.7*	-2.4	-40.0	96.5*
S=C(NCc1ccco1)Nc1ccc(Cl)c(Cl)c1	0.1	93.9*	-1.5	·	89.6*
CC(C)Nc1nc(SC(C)C(=O)Nc2ccccc2)nc(N(C)C)n1 (configuration not stated)	0.8	-1.2	-3.8	13.1	·

Screens (PubChem BioAssay)
